In ChEMBL document CHEMBL4513146, “CO-ADD screening of Karazin Kharkiv National University (Ukraine) compounds” one finds Inhibition data, which are given here for 59 compounds.

One assay deals with Klebsiella pneumoniae. The conditions noted are these: Concentration 32 ug.mL-1;; ASSAY_TEST Inhibition of Bacterial Growth; detection method Absorption (OD600); MEDIA CAMHB; plate type 384well; NBS; CORNING #3640; time 18 hr.
For another assay, the system named is Candida albicans. The following applies: Concentration 32 ug.mL-1; ASSAY_TEST Inhibition of Fungal Growth; detection method Absorption (OD530).
A further assay has as its system Cryptococcus neoformans. The conditions noted are these: Concentration 32 ug.mL-1; ASSAY_TEST Inhibition of Fungal Growth; detection method Resazurin; Absorption (OD600-OD570); plate type 384well; NBS; CORNING #3640.

SMILES strings stand for the structures. Results with a measured potency or affinity are listed apart.

Regarding `COc1cc(NC(=O)C(C)Sc2nnc3c(=O)n(-c4ccc(F)cc4)ccn23)cc(OC)c1` (configuration not stated), the Inhibition with Klebsiella pneumoniae is given as 6.23%; in the assay with Candida albicans it was 7.68%; in the assay with Cryptococcus neoformans, -7.14%.
Consider `CCc1ccc(NC(=O)Cn2nc3c4cc(-c5ccc(C)c(C)c5)nn4ccn3c2=O)cc1`, for which the Inhibition in the assay with Klebsiella pneumoniae was 5.45%; in the assay with Candida albicans, 21.77%; with Cryptococcus neoformans, -12.06%.
On to `Cc1cc(C)cc(Nc2nc(C)cc3nn(CC(=O)Nc4cc(F)ccc4F)c(=O)n23)c1`, for which the Inhibition in the assay with Klebsiella pneumoniae is given as 17.33%; in the assay with Candida albicans, 4.37%; in the assay with Cryptococcus neoformans it was -7.31%.
For `CCc1cccc(NC(=O)Cn2nc3c(SCc4ccc(Cl)cc4)nccn3c2=O)c1` the same measures were 7.77%, 22.52% and -20.82%.
For `CCOc1ccccc1NC(=O)Cn1nc2c(SC3CCCCC3)nccn2c1=O` the same measures were 10.39%, 5.31% and -21.42%.
With `Cc1c(Cl)cccc1-n1ccn2c(=O)n(Cc3ccccc3Cl)nc2c1=O`, the Inhibition in the assay with Klebsiella pneumoniae is -1.96%; in the assay on Candida albicans, -2.16%; in the assay on Cryptococcus neoformans, -12.25%.
On to `COc1ccc(NC(=O)c2ccc3nn(CC(=O)Nc4ccc5c(c4)OCCO5)c(=O)n3c2)cc1`, for which the results for the Inhibition in the assay on Klebsiella pneumoniae, in the assay with Candida albicans and in the assay with Cryptococcus neoformans were 2.24%, 1.62% and -23.54%, respectively.
For `CCCCn1c(=O)c2sccc2n2c(=O)n(CC(=O)N(C)c3ccccc3)nc12` the same measures were -1.65%, -0.48% and -15.83%.
For `COc1cc(OC)c(NC(=O)Cn2nc3c(Sc4cccc(C)c4)nccn3c2=O)cc1Cl`, the Inhibition in the assay with Klebsiella pneumoniae is 10.68%; in the assay on Candida albicans, 47.09%; with Cryptococcus neoformans, -23.34%.
For `O=C(Cn1nc2nc(Nc3ccc(F)cc3)ccn2c1=O)NCC1CCCO1` (configuration not stated) the same measures were 12.02%, 1.89% and -8.84%.
Take `CC1CCCN(c2nccn3c(=O)n(CC(=O)Nc4ccc(F)cc4F)nc23)C1` (configuration not stated): the Inhibition is given as -1.65% in the assay with Klebsiella pneumoniae, 1.98% in the assay on Candida albicans and -8.2% in the assay with Cryptococcus neoformans.
As for `CCOC(=O)c1ccc(NC(=O)Cn2nc3ccc(Sc4cccc(F)c4)nn3c2=O)cc1`, the values for the Inhibition in the assay on Klebsiella pneumoniae, with Candida albicans and with Cryptococcus neoformans were 10.14%, 3.42% and -9.72%, respectively.
As for `Cc1ccc(-c2cc3c4nn(CC(=O)Nc5ccc6c(c5)OCO6)c(=O)n4ccn3n2)cc1`, the Inhibition in the assay with Klebsiella pneumoniae is on record as 10%; in the assay with Candida albicans, 9.65%; in the assay on Cryptococcus neoformans it was -32.25%.
As to `CCC(Sc1nnc2c(=O)n(-c3cccc(OC)c3)ccn12)C(=O)Nc1cc(OC)ccc1OC` (configuration not stated), the Inhibition is 1.63% in the assay with Klebsiella pneumoniae, 1.95% in the assay on Candida albicans and -10.37% with Cryptococcus neoformans.
For `CSc1cccc(NC(=O)Cn2nc3c4c5c(sc4ncn3c2=O)CCCC5)c1` the same measures were -0.84%, 7.75% and -24.58%.
For `CCCCn1c(=O)c2sccc2n2c(=O)n(CC(=O)N3CCCC(C(=O)OCC)C3)nc12` (configuration not stated) the same measures were -2.03%, -3.31% and -9.46%.
As to `Cc1cccc(C)c1NC(=O)Cn1nc2c(SC3CCCCC3)nccn2c1=O`, the Inhibition with Klebsiella pneumoniae is 8.3%; in the assay on Candida albicans, 20.03%; in the assay with Cryptococcus neoformans, -18.68%.
Consider `COc1ccc(OC)c(NC(=O)Cn2nc3c4cc(-c5ccc(C)c(C)c5)nn4ccn3c2=O)c1`, for which the Inhibition in the assay with Klebsiella pneumoniae is 5.66%; with Candida albicans, 5.32%; in the assay with Cryptococcus neoformans, -22.06%.
For `Cc1cccc(NC(=O)CSc2nnc3c(=O)n(-c4ccccc4)ccn23)c1`, the Inhibition in the assay with Klebsiella pneumoniae is recorded as 3.26%; in the assay on Candida albicans it was 1.31%; with Cryptococcus neoformans, -14.94%.
For `Cc1ccc(NC(=O)Cn2nc3c(N4CCCC4)nccn3c2=O)cc1Cl` the same measures were 13.96%, 0.98% and -21.34%.
`Cc1nnc2c(SCC(=O)Nc3ccc(C#N)cc3)nc3ccccc3n12`: the Inhibition in the assay with Klebsiella pneumoniae is given as 5.06%; with Candida albicans, -1.44%; in the assay on Cryptococcus neoformans, -16.12%.
For `CC(C)c1nnc2c(SCC(=O)Nc3ccc(Br)cc3)nc3ccccc3n12` the same measures were 6.82%, 0.48% and 0.69%.
On to `Cc1ccc(Cn2nc3c(=O)n(-c4cccc(F)c4)ccn3c2=O)cc1`, for which the Inhibition is 1.12% in the assay on Klebsiella pneumoniae, 5.68% with Candida albicans and -10.74% in the assay with Cryptococcus neoformans.
For `Cc1ccc(NC(=O)Cn2nc3c4c5c(sc4ncn3c2=O)CCCC5)c(Cl)c1` the same measures were 3.19%, 9.32% and -16.36%.
On to `Cc1ccc(NC(=O)Cn2nc3ccc(SCc4ccc(Cl)cc4)nn3c2=O)c(C)c1`, for which the Inhibition is recorded as 5.23% with Klebsiella pneumoniae, 4.69% with Candida albicans and -27.61% in the assay on Cryptococcus neoformans.
Take `Cn1c(=O)c2sccc2n2c(=O)n(Cc3ccc(Cl)cc3)nc12`: the Inhibition is 4.35% in the assay on Klebsiella pneumoniae, -0.47% in the assay on Candida albicans and -19.86% in the assay on Cryptococcus neoformans.
For `CCOC(=O)c1ccccc1NC(=O)Cn1nc2ccc(Sc3ccc(C)cc3)nn2c1=O` the same measures were 14.69%, -1.17% and -9.49%.
For `CCc1ccc(N(Cc2cccc(Cl)c2)S(=O)(=O)c2cccn3c(C)nnc23)cc1` the same measures were 7.34%, 9.1% and -5.8%.
For `Cc1ccc(Oc2nc3ccccc3n3c(=O)n(CC(=O)Nc4cccc(C(F)(F)F)c4)nc23)cc1` the same measures were 8.2%, 1.82% and -21.42%.
`O=C(CSc1nnc2c3cc(-c4ccccc4)nn3ccn12)NCc1ccccc1Cl`: the Inhibition with Klebsiella pneumoniae is recorded as 7.7%; in the assay with Candida albicans, 0.55%; with Cryptococcus neoformans it was -17.16%.
For `COc1ccc(-c2cc3c4nn(CC(=O)Nc5ccc(OC)c(Cl)c5)c(=O)n4ccn3n2)cc1` the same measures were -0.45%, 32.01% and -18.43%.
For `Cc1cccc(NC(=O)Cn2nc3c(SCc4ccc(Cl)cc4)nccn3c2=O)c1C` the same measures were 15.65%, 5.99% and -31.05%.
Turning to `CCc1ccccc1Sc1nccn2c(=O)n(CC(=O)Nc3c(C)cccc3C)nc12`, the Inhibition in the assay with Klebsiella pneumoniae is 10.25%; in the assay with Candida albicans it was 3.49%; in the assay on Cryptococcus neoformans, -15.72%.
For `COC(=O)c1ccccc1NC(=O)Cn1nc2c(Oc3ccccc3)nccn2c1=O` the same measures were 8.23%, 7% and -9.79%.
For `CCc1ccccc1Sc1nccn2c(=O)n(CC(=O)Nc3cccc(C)c3)nc12` the same measures were 4.48%, -0.7% and -3.25%.
`CCc1nnc2c(SCC(=O)NCc3ccccc3Cl)nc3ccccc3n12`: the Inhibition was 8.04% with Klebsiella pneumoniae, 1.39% in the assay on Candida albicans and -17.43% in the assay on Cryptococcus neoformans.
`COc1ccc2[nH]cc(C(=O)CSc3nnc4c(=O)n(-c5ccc(F)cc5)ccn34)c2c1`: the Inhibition in the assay with Klebsiella pneumoniae is given as 12.89%; in the assay with Candida albicans, 3.24%; with Cryptococcus neoformans, -7.69%.
In the case of `CCOC(=O)c1ccccc1NC(=O)CSc1nc2ccccc2n2c(C(C)C)nnc12`, the Inhibition is reported as 12.78% in the assay on Klebsiella pneumoniae, 1.73% in the assay on Candida albicans and -19.92% in the assay with Cryptococcus neoformans.
For the compound `Cc1cc(C)cc(Nc2nc(C)cc3nn(CC(=O)Nc4ccc(Cl)cc4)c(=O)n23)c1`, the values for the Inhibition in the assay with Klebsiella pneumoniae, in the assay with Candida albicans and with Cryptococcus neoformans were 13.53%, 5.41% and -4.1%, respectively.
For `O=c1c2sccc2n2c(SCc3cccc(C(F)(F)F)c3)nnc2n1Cc1ccc(F)cc1` the same measures were 10.74%, 2.55% and -25.66%.
`COc1ccc(-c2cc3c4nn(CC(=O)Nc5ccc(C)c(F)c5)c(=O)n4ccn3n2)cc1`: the Inhibition is given as 3.92% in the assay with Klebsiella pneumoniae, 28.75% in the assay on Candida albicans and -7.43% in the assay on Cryptococcus neoformans.
For `Cc1ccc(-n2ccn3c(=O)n(Cc4cccc(Cl)c4)nc3c2=O)cc1C` the same measures were 2.85%, 1.08% and -13.91%.
For `Cc1cccc(NC(=O)Cn2nc3c(SCc4ccccc4)nccn3c2=O)c1C` the same measures were 5.49%, 0.78% and -13.96%.
Regarding `O=c1c2nn(Cc3cccc(Cl)c3)c(=O)n2ccn1-c1ccccc1`, the results for the Inhibition with Klebsiella pneumoniae, in the assay on Candida albicans and with Cryptococcus neoformans were 1.75%, 6.73% and -10.03%, respectively.
For `Cc1ccc(CN(c2ccc3c(c2)OCO3)S(=O)(=O)c2ccc3nnc(C)n3c2)cc1` the same measures were 2.15%, 2.45% and -2.21%.
For `COc1cccc(CNC(=O)CSc2nnc3c4cc(-c5cc(C)ccc5C)nn4ccn23)c1OC` the same measures were 10.97%, 2.62% and -25.27%.
For `C=Cc1ccc(CN(c2ccc(F)cc2)S(=O)(=O)c2ccc3nnc(C)n3c2)cc1` the same measures were 5.5%, 1.83% and -7.48%.
Regarding `CCOc1ccccc1NC(=O)Cn1nc2c(Oc3ccccc3)nccn2c1=O`, the Inhibition with Klebsiella pneumoniae is listed as 5.91%; in the assay with Candida albicans, 2.77%; in the assay with Cryptococcus neoformans, -10.21%.
For `O=C(CSc1nnc2c(=O)n(-c3ccccc3)ccn12)Nc1ccccc1F` the same measures were 7.24%, -0.73% and -14.95%.
For `O=S(=O)(c1ccc2nncn2c1)N(Cc1cc(F)cc(F)c1)c1cccc(F)c1` the same measures were 11.98%, 2.7% and -8.32%.
For `Cc1cccc(N(C)C(=O)Cn2nc3cc(C)nc(Nc4ccc(F)c(C)c4)n3c2=O)c1` the same measures were 4.58%, 2.18% and -4.41%.
Regarding `COc1ccc(NC(=O)Cn2nc3c4cc(-c5ccc(C)c(C)c5)nn4ccn3c2=O)c(OC)c1`, the values for the Inhibition in the assay on Klebsiella pneumoniae, with Candida albicans and with Cryptococcus neoformans were -0.09%, 3.53% and -22.33%, respectively.
Turning to `CCc1ccc(NC(=O)CSc2nnc3ccc(C(=O)Nc4cccc(F)c4)cn23)cc1`, the Inhibition was 0.94% in the assay on Klebsiella pneumoniae, 1.65% in the assay on Candida albicans and -4.96% in the assay with Cryptococcus neoformans.
On to `O=S(=O)(c1ccc2nncn2c1)N(Cc1ccc(F)cc1)c1ccc(F)c(F)c1`, for which the results for the Inhibition in the assay with Klebsiella pneumoniae, with Candida albicans and with Cryptococcus neoformans were 5.64%, 2.31% and -6.65%, respectively.
As for `CCOc1ccc(NC(=O)Cn2nc3c(Sc4ccccc4)nccn3c2=O)cc1`, the Inhibition in the assay on Klebsiella pneumoniae is 8.21%; in the assay on Candida albicans, 7.49%; in the assay with Cryptococcus neoformans it was -21.93%.
For `CCOc1ccc(-n2ccn3c(SCC(=O)Nc4ccc(F)cc4F)nnc3c2=O)cc1` the same measures were 15.47%, 3.41% and -5.09%.
In the case of `CCC(C)NC(=O)Cn1nc2n(CCC(=O)NC3CCCCC3)c(=O)c3ccccc3n2c1=O` (configuration not stated), the Inhibition is given as -2.01% with Klebsiella pneumoniae, 3.91% in the assay on Candida albicans and -20.86% with Cryptococcus neoformans.
For `Cc1cc2nn(CC(=O)Nc3ccc(F)cc3Cl)c(=O)n2c(Nc2ccc(F)cc2)n1` the same measures were 8.79%, 8.11% and -3.99%.
Turning to `CCOc1ccc(-n2ccn3c(SCc4cccc(C(F)(F)F)c4)nnc3c2=O)cc1`, the Inhibition in the assay on Klebsiella pneumoniae is given as 0.24%; in the assay on Candida albicans, 0.48%; with Cryptococcus neoformans, -7.62%.
